Calls of active or inactive are those of the source. Rule for the calls: active = hit-call score of the fitted dose curve at least 0.9, where 1 is the maximum; inactive = score below 0.9.
Columns and labels:
[1] = CEETOX_H295R_OHPREG: CeeTox H295R High-throughput Steroidogenesis Assay for OH-Pregnenolone (OHPREG) (AID 2283434); conditions: actives raise or lower the signal
Method in brief: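 Readout: HPLC-MS/MS of 17alpha-hydroxypregnenolone in medium after 48 h chemical exposure of H295R cells pretreated with forskolin. Values fitted bidirectionally relative to DMSO; chemicals reducing viability to 20–70% were retested after 10-fold dilution.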

[2] = CEETOX_H295R_OHPROG: CeeTox H295R High-throughput Steroidogenesis Assay for OH-Progesterone (OHPROG) (AID 2283435); conditions: actives raise or lower the signal;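 for AC50: 17alpha-hydroxyprogesterone secreted into medium measured by HPLC-MS/MS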
Method in brief: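 HPLC-MS/MS quantification of 17alpha-hydroxyprogesterone secreted by H295R cells after 48 h chemical exposure, following 48 h 10 uM forskolin prestimulation. Gain or loss of signal fitted relative to DMSO. Viability checked by MTT in the same wells.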

[3] = CEETOX_H295R_PROG: CeeTox H295R High-throughput Steroidogenesis Assay for Progesterone (PROG) (AID 2283442); conditions: actives raise or lower the signal
Method in brief: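 Measured analyte is progesterone secreted by H295R cells at 48 h of chemical treatment, following 10 uM forskolin priming. Quantitation used HPLC-MS/MS against a 7-point standard curve; cytotoxicity was checked by MTT absorbance.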

[4] = read-out: Tumor necrosis factor receptor superfamily member 6 (Homo sapiens) (UniProt P25445); experiment: LTEA_HepaRG_FAS: Life Technologies and Expression Analysis (LTEA) Assay for Fas cell surface death receptor (FAS) using HepaRG (AID 2283447); conditions: mRNA level, 48 h; actives raise or lower the signal
Method in brief: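 Differentiated human HepaRG cells, pre-cultured 48 h, were exposed in duplicate for 48 h to 8-point half-log concentrations (top 100 uM, 0.5% DMSO) in serum-free induction medium; FAS mRNA measured by qRT-PCR, normalized to ACTB/GAPDH/POLR2A, bidirectional fit versus DMSO.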

[5] = read-out: Fatty acid synthase (Homo sapiens) (UniProt P49327); experiment: LTEA_HepaRG_FASN: Life Technologies and Expression Analysis (LTEA) Assay for Fatty Acid Synthase (FASN) using HepaRG (AID 2283448); conditions: mRNA level, 48 h; actives raise or lower the signal
Method in brief: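 HepaRG, 48 h exposure, 8-pt half-log series top 100 uM, 0.5% DMSO vehicle, duplicates. Readout: FASN transcript by Fluidigm qRT-PCR; housekeeping-normalized; bidirectional curve fit vs DMSO baseline.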

[6] = read-out: Cyclin D2 (CCND2), CCND2 (gene 894); experiment: LTEA_HepaRG_CCND2: Life Technologies and Expression Analysis (LTEA) Assay for Cyclin D2 (CCND2) using HepaRG (AID 2283449); conditions: mRNA level, 48 h; actives raise or lower the signal;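 note: CCND2 transcript measured by TaqMan qRT-PCR and normalised to three housekeeping genes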
Method in brief: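 In this HepaRG study, an eight-point concentration series (max 100 uM, 0.5% DMSO) is applied for 48 h. CCND2 mRNA change is derived by qRT-PCR normalised to ACTB, GAPDH and POLR2A.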

[7] = read-out: Cyclin Dependent Kinase Inhibitor 1A (CDKN1A), CDKN1A (gene 1026); experiment: LTEA_HepaRG_CDKN1A: Life Technologies and Expression Analysis (LTEA) Assay for Cyclin Dependent Kinase Inhibitor 1A (CDKN1A) using HepaRG (AID 2283450); conditions: mRNA level, 48 h; actives raise or lower the signal
Method in brief: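 Gain or loss of CDKN1A transcript is scored by bidirectional fitting against 0.5% DMSO vehicle. Human HepaRG cultures receive chemicals for 48 h across an 8-point series peaking at 100 uM; expression comes from qRT-PCR.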

[8] = read-out: Cyclin D1 (CCND1), CCND1 (gene 595); experiment: LTEA_HepaRG_CCND1: Life Technologies and Expression Analysis (LTEA) Assay for Cyclin D1 (CCND1) using HepaRG (AID 2283451); conditions: mRNA level, 48 h; actives raise or lower the signal
Method in brief: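 Expression change is measured by qRT-PCR in HepaRG cells after 48 h treatment across eight concentrations topping at 100 uM, with duplicate wells and DMSO (0.5%) serving as baseline for bidirectional fitting.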

[9] = read-out: catalase (CAT), CAT (gene 847); experiment: LTEA_HepaRG_CAT: Life Technologies and Expression Analysis (LTEA) Assay for catalase (CAT) using HepaRG (AID 2283452); conditions: mRNA level, 48 h; actives raise or lower the signal;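 for AC50: TaqMan qRT-PCR signal normalized to ACTB GAPDH and POLR2A housekeeping genes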
Method in brief: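 Differentiated HepaRG cells in serum-free induction medium were dosed 48 h in duplicate, eight half-log concentrations from 100 uM in 0.5% DMSO. Transcript measured by TaqMan qRT-PCR, normalised to ACTB/GAPDH/POLR2A, fitted bidirectionally against DMSO.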

[10] = read-out: flavin-containing dimethylaniline monooxygenases 3 (FMO3), FMO3 (gene 2328); experiment: LTEA_HepaRG_FMO3: Life Technologies and Expression Analysis (LTEA) Assay for flavin-containing dimethylaniline monooxygenases 3 (FMO3) using HepaRG (AID 2283453); conditions: mRNA level, 48 h; actives raise or lower the signal
Method in brief: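 Eight-point concentration-response in serum-free HepaRG cultures (top 100 uM, 0.5% DMSO, 48 h). Read-out: FMO3 mRNA level normalized to three endogenous control genes, fitted bidirectionally versus vehicle.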

[11] = read-out: Cytochrome P450 (CYP1A1), CYP1A1 (gene 1543); experiment: LTEA_HepaRG_CYP1A1: Life Technologies and Expression Analysis (LTEA) Assay for Cytochrome P450 (CYP1A1) using HepaRG (AID 2283454); conditions: mRNA level, 48 h; actives raise or lower the signal
Method in brief: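 Using HepaRG cultures with 0.5% DMSO as vehicle, eight-concentration exposures (max 100 uM) lasted 48 h. Transcript levels were measured by TaqMan qRT-PCR and normalized to ACTB, GAPDH and POLR2A.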

[12] = read-out: CFLAR gene, CFLAR (gene 8837); experiment: LTEA_HepaRG_CFLAR: Life Technologies and Expression Analysis (LTEA) Assay for CFLAR gene using HepaRG (AID 2283455); conditions: mRNA level, 48 h; actives raise or lower the signal
Method in brief: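 Gain- or loss-of-signal changes in CFLAR transcript were fitted bidirectionally relative to 0.5% DMSO. Cells (HepaRG, duplicate wells) were dosed for 48 h across eight half-log concentrations topping at 100 uM; quantitation by TaqMan qRT-PCR.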

[13] = read-out: Forkhead box O1 (FOXO1), FOXO1 (gene 2308); experiment: LTEA_HepaRG_FOXO1: Life Technologies and Expression Analysis (LTEA) Assay for Forkhead box O1 (FOXO1) using HepaRG (AID 2283456); conditions: mRNA level, 48 h; actives raise or lower the signal
Method in brief: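 Using one lot of HepaRG hepatic cells kept in 0.5% DMSO, the team applied test chemicals in duplicate, half-log dilutions from 100 uM, for 48 h. Expression, normalised to ACTB/GAPDH/POLR2A, was compared with vehicle in either direction.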

[14] = CEETOX_H295R_11DCORT: CeeTox H295R High-throughput Steroidogenesis Assay for 11-Deoxycortisol (11DCORT) (AID 2283432); conditions: actives raise or lower the signal
Method in brief: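 H295R cells prestimulated 48 h with 10 uM forskolin, then exposed 48 h to chemical in 0.1% DMSO. 11-Deoxycortisol in medium quantified by HPLC-MS/MS after MTBE extraction; bidirectional fit versus DMSO. MTT viability read in same wells.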

[15] = CEETOX_H295R_CORTIC: CeeTox H295R High-throughput Steroidogenesis Assay for Corticosterone (CORTIC) (AID 2283437); conditions: actives raise or lower the signal;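 note: corticosterone secreted into medium quantified by mass spectrometry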
Method in brief: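 Steps: seed H295R, adhere overnight; 10 uM forskolin 48 h; replace with chemical (0.1% DMSO) 48 h; extract medium with MTBE; quantify corticosterone by HPLC-MS/MS; score bidirectionally vs DMSO.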

[16] = CEETOX_H295R_CORTISOL: CeeTox H295R High-throughput Steroidogenesis Assay for Cortisol (AID 2283438); conditions: actives raise or lower the signal;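 note: cortisol secreted into medium quantified by LC-MS/MS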
Method in brief: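 Read-out: cortisol in culture medium by reverse-phase C18 HPLC with ESI-positive tandem MS, after MTBE liquid-liquid extraction. Cells: human adrenal H295R, forskolin-primed (10 uM, 48 h) before 48 h chemical exposure in 0.1% DMSO.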

[17] = CEETOX_H295R_ESTRADIOL: CeeTox H295R High-throughput Steroidogenesis Assay for Estradiol (AID 2283440); conditions: actives raise or lower the signal;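 note: estradiol secreted into medium quantified by LC-MS/MS after dansyl derivatisation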
Method in brief: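 Readout is estradiol in conditioned medium, quantified by reverse-phase HPLC-MS/MS against a 7-point standard curve. Cells: H295R, forskolin-stimulated, then dosed 48 h in 0.1% DMSO; activity fitted in both directions relative to DMSO.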

[18] = CEETOX_H295R_ESTRONE: CeeTox H295R High-throughput Steroidogenesis Assay for Estrone (AID 2283441); conditions: actives raise or lower the signal;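 note: estrone secreted into medium measured by LC-MS/MS after dansyl derivatization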
Method in brief: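 Forskolin-stimulated H295R cells are treated 48 h with chemical, and estrone in the medium is measured by LC-MS/MS. Activity is fitted in both directions relative to DMSO controls, with chemicals diluted until MTT viability reaches at least 70%.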

[19] = CEETOX_H295R_TESTO: CeeTox H295R High-throughput Steroidogenesis Assay for Testosterone (TESTO) (AID 2283457); conditions: actives raise or lower the signal
Method in brief: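 Steroidogenesis in H295R cells following OECD 456 with minor changes; 48 h exposure. Medium testosterone by HPLC-MS/MS, DMSO as baseline, with MTT viability run in parallel.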

Sequence of Fatty acid synthase (Homo sapiens) (P49327 whole entry, looked up): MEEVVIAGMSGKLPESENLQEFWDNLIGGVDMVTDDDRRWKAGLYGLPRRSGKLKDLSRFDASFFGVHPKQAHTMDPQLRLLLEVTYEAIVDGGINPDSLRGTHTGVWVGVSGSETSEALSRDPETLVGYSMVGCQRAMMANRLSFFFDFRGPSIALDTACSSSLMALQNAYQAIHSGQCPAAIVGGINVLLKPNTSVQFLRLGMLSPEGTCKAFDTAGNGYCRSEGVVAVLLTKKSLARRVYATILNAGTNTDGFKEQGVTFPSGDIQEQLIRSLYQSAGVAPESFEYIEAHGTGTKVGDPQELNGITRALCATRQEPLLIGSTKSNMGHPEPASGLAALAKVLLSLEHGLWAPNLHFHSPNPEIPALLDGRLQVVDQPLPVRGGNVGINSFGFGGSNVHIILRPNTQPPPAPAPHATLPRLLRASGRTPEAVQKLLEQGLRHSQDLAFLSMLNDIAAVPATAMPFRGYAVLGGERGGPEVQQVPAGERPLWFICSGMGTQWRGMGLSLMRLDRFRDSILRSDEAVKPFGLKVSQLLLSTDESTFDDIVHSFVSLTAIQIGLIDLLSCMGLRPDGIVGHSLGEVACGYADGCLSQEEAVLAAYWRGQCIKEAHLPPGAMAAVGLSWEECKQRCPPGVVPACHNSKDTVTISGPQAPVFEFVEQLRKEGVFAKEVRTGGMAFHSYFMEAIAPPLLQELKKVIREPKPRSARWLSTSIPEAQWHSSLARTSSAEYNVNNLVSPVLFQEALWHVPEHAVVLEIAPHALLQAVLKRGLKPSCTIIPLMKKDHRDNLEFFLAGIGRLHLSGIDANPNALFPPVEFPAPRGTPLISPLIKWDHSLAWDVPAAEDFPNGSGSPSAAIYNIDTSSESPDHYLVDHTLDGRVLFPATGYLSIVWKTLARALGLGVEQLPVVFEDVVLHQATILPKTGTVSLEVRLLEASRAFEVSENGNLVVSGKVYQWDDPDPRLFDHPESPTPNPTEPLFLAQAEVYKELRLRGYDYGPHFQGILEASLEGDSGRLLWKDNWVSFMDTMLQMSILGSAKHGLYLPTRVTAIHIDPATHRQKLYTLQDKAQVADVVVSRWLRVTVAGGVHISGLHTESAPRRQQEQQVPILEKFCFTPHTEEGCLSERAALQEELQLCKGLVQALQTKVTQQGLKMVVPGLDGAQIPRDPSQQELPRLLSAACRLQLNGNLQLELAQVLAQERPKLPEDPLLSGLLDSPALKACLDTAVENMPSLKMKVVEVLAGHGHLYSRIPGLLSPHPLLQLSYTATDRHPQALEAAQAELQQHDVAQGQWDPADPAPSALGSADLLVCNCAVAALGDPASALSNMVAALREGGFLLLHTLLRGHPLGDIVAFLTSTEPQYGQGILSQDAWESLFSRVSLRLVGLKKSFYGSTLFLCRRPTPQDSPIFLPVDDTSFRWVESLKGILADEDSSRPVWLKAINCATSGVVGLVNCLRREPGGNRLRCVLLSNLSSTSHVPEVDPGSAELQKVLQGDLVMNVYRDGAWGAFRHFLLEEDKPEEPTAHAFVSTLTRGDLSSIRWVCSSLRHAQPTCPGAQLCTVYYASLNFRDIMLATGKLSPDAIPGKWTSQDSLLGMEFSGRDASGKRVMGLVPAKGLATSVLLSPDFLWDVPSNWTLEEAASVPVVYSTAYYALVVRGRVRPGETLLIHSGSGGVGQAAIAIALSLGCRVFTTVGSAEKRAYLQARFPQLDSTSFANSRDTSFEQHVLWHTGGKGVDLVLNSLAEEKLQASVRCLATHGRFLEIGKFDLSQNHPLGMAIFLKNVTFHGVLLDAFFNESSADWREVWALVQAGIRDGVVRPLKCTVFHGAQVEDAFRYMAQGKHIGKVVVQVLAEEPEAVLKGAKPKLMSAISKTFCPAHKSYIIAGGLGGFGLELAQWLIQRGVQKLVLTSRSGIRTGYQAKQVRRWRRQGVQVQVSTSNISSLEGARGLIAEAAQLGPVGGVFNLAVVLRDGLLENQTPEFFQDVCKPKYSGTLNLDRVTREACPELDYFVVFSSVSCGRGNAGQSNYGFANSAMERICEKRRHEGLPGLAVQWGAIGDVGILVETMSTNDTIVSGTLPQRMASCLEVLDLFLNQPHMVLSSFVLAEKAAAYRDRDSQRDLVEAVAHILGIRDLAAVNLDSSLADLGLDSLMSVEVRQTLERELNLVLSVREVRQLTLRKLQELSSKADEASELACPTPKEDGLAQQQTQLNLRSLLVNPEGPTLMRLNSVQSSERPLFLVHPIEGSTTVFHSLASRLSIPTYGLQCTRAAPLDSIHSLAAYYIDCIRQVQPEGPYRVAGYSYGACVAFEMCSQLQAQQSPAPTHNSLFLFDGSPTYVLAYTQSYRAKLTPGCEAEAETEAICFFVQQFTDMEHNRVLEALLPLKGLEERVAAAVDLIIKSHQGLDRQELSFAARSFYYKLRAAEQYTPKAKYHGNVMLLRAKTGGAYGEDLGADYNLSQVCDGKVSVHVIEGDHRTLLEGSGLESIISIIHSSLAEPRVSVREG

With `C=CCc1ccc(O)c(OC)c1` the outcome [1] was “inactive”, the outcome [2] was “inactive” and the outcome [3] was “inactive”. For the same compound, the outcome [4] was “inactive”, the outcome [5] was “inactive” and the outcome [6] was “inactive”. For the same compound, the outcome [7] was “inactive”, the outcome [8] was “inactive” and the outcome [9] was “inactive”. The outcome [10] was “inactive”, the outcome [11] was “inactive” and the outcome [12] was “inactive”. For the same compound, the outcome [13] was “inactive”.
In the case of `Oc1ccc2c(c1)OC[C@@H](N1CCC(O)(c3ccc(F)cc3)CC1)[C@H]2O`, the outcome [14] was “inactive”, the outcome [1] was “inactive” and the outcome [2] was “inactive”. For the same compound, the outcome [15] was “inactive”, the outcome [16] was “inactive” and the outcome [17] was “inactive”. The outcome [18] was “inactive”, the outcome [3] was “inactive” and the outcome [4] was “inactive”. The outcome [5] was “inactive”, the outcome [7] was “inactive” and the outcome [8] was “inactive”. For the same compound, the outcome [9] was “inactive”, the outcome [11] was “inactive” and the outcome [12] was “inactive”. The outcome [13] was “inactive”.
In the case of `COCCOCCOC`, the AC50 [4] was 382 nM (active), the outcome [5] was “inactive” and the outcome [6] was “inactive”. For the same compound, the outcome [7] was “inactive”, the outcome [8] was “inactive” and the outcome [9] was “inactive”. The outcome [10] was “inactive”, the AC50 [11] was 1220 nM (active) and the AC50 [12] was 253 nM (active). For the same compound, the AC50 [13] was 2220 nM (active).
With `Cc1cc(NC(=O)C(=O)O)cc(C)c1Oc1ccc(O)c2c1CCC2` the outcome [14] was “inactive”, the outcome [1] was “inactive” and the AC50 [2] was 35000 nM (active). The AC50 [15] was 34100 nM (active), the outcome [16] was “inactive” and the AC50 [3] was 43200 nM (active). For the same compound, the outcome [4] was “inactive”, the outcome [5] was “inactive” and the outcome [7] was “inactive”. For the same compound, the outcome [8] was “inactive”, the AC50 [9] was 303 nM (active) and the outcome [10] was “inactive”. For the same compound, the AC50 [11] was 2.6 nM (active), the outcome [12] was “inactive” and the outcome [13] was “inactive”. The outcome [19] was “inactive”.

Source: PubChem BioAssay (EPA / NIEHS)
